Screening results: PubChem BioAssay, several laboratories
VLA-4 inh – inhibition in human VLA-4 binding assay, primary screen, VLA-4 allosteric modulator project, MLPCN library, flow cytometry, VLA-4 expressing cells; Integrin alpha-4 (Homo sapiens), P13612; ligand binding flow cytometry; inhibition, % (about 7 µM as worked out from the volumes in the protocol); actives 0.2% (n = 330,000); AID 2557, 2010
GRK2 inh – compounds blocking aptamer binding on GRK2 – biochemical, human GRK2, bead flow cytometry, HTS, primary screen; Beta-adrenergic receptor kinase 1 (Homo sapiens), P25098; FAM-aptamer displacement from GRK2; inhibition of aptamer binding, % at 10 µM; actives 0.59% (n = 330,000); AID 488847, 2010;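 active = inhibition of aptamer binding above 40%, roughly 3 SD of noise, on plates passing a quality check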;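 also: median bead fluorescence of bound FAM aptamer so fluorescent compounds give negative values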
HDAC3 inhib – HDAC3 deacetylase inhibitors, primary screen, biochemical, fluorescence, cell-free homogeneous; Histone deacetylase 3 (Homo sapiens), O15379; inhibition, % at 8.3 µM; AID 2718, 2010; recombinant HDAC3, fluorogenic peptide/trypsin coupled; actives 0.15% (n = 320,000); in the data active = inhibition above about 26%, passing the limit was not always enough; inconclusive = no clear call, values can overlap the other calls
PKD1 inh – inhibitors of human PKD1 kinase, biochemical, fluorescence polarization; Serine/threonine-protein kinase D1 (Homo sapiens), Q15139; PKD1 kinase fluorescence polarization assay; inhibition, % (concentration not given with the values); actives 0.056% (n = 200,000); AID 797, 2007
LANA-H2A inh – blockers of LANA interaction with H2A/H2B – biochemical, FP readout, HTS, primary screen. cell-free LANA-H2A/H2B peptide, fluorescence polarization. Protein LANA1 (Human herpesvirus 8 type P (isolate GK18)), Q9QR71. actives 0.6% (n = 320,000). inhibition, % (no concentration beside the values); in the data active = inhibition mostly above about 10%, no sharp cut-off; inactive = mostly below about 6.7%
DSG3 Ab inh – inhibitors of pemphigus antibody binding to DSG3, primary screen, biochemical, bead-based, flow cytometry, scFv-GFP. DSG3-coupled beads, scFv-anti-DSG3-GFP binding; hits give low values. binding (percent of control), % at 10 µM. actives 0.48% (n = 310,000);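 active = binding more than 3 SD below its plate's average and above zero; inconclusive = below that plate limit but binding exactly zero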;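 also: hits lower antibody fragment binding to DSG3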
The depositor's hits bear a star; ? = inconclusive; nt = no result shown; + = active, no number. A selection: hits, their analogues and other compounds. The true share with any hit is near 1.8%. Rule as the data show it, unless noted: active = inhibition above about 50%; inactive = the rest.

SMILES | VLA-4 inh | GRK2 inh | HDAC3 inhib | PKD1 inh | LANA-H2A inh | DSG3 Ab inh
COc1ccccc1CCNC(=O)Cn1c(=O)oc2ccccc21 | 18 | 0 | -11 | nt | 1 | 115
Cc1cc(OCC(=O)N2CCC[C@@H]2C(=O)O)c2c(C)c(C)c(=O)oc2c1 | 19 | 0 | -48 | nt | 6 | 104
CC(C)Oc1ccc(Cn2c(=O)sc3ccccc32)cc1 | 4 | 3 | 5 | 1 | 3 | nt
Cc1ccc(C(=O)OCC(=O)Nc2ccccc2Cl)c(O)c1 | 20 | 0 | nt | nt | -2 | 97
COc1cc(C=NCC2OCCc3ccccc32)cc(OC)c1 (centres undefined) | -3 | 0 | -1 | -6 | 18* | 87
COc1cc(OC)cc(C(=O)NCC(=O)OCC(=O)Nc2ccc(C)c(S(=O)(=O)N3CCOCC3)c2)c1 | nt | nt | nt | nt | nt | 91
CC(=O)c1cccc(NC(=S)NC(=O)c2ccc(C)cc2Cl)c1 | 6 | 0 | 1 | -1 | 36* | 85
O=C1N[C@H](Cc2ccccc2)COC(=O)[C@@H](Cc2ccc(F)cc2)CC/C=C/C[C@H]1CC(=O)N(CCO)Cc1ccccc1 | 0 | 1 | 29* | nt | 1 | 101
CCS(=O)(=O)Nc1cc2c3c(c1)CCC(=O)N3CCC2 | -1 | 1 | -1 | nt | 0 | 100
Cc1cc(C)nc(SCC(=O)NNC(=O)c2cccs2)n1 | 2 | 3 | -1 | -4 | -4 | 105
CCOc1ccccc1NC(=O)COC(=O)c1ccc2ccccc2n1 | 0 | 0 | -1 | nt | 111* | nt
COc1ccc(/C=C2\C(=O)NC(=S)N2C(=O)c2ccc(F)cc2)cc1 | -35 | 0 | 1 | -11 | + | 110
COC(=O)c1ccc(CNC(=O)Cn2cnnn2)cc1 | 4 | 1 | 5 | nt | 4 | 81*
NC(=O)CC(NC(=O)Cc1ccc(Br)cc1)c1ccc(NC2CCCC2)c([N+](=O)[O-])c1 (centres undefined) | 20 | 2 | -2 | nt | 0 | 1.8*
Cc1cc(C)c(C(=O)CC2(O)C(=O)Nc3ccccc32)cc1C (centres undefined) | 4 | 0 | 3 | 1 | -1 | 96
O=C(Nc1ccc2c(c1)oc1ccc(S(=O)(=O)N3CCCC3)cc12)C1CC1 | 11 | 0 | -2 | -4 | 11 | 71*
Cc1ccccc1NC(=O)Cn1cnc2c(oc3nc4c(cc32)COC(C)(C)C4)c1=O | 4 | 0 | -16 | 17 | 3 | 106
Cc1cccc(NC(=O)CCC(=O)N2CCOCC2)n1 | 16 | 7 | -2 | nt | 0 | 102
CCOC(=O)c1ccc(OCCOc2ccccc2C)cc1 | 2 | 0 | -1 | nt | 0 | 108
Cc1ccc(S(=O)(=O)CCc2nnc(NC(=O)C3CCCCC3)s2)cc1 | 2 | 1 | -3 | nt | -2 | 103
CCOC(=O)c1ccc(NS(=O)(=O)c2ccc3c(c2)oc(=O)n3C)cc1 | 29 | 0 | 3 | -19 | 32* | 99
Cc1ccc(Nc2nnc(SCC(=O)c3c(N)n(C4CC4)c(=O)[nH]c3=O)s2)cc1C | 1 | 0 | 1 | nt | + | 99
O=C(Nc1ccccc1Cl)Nc1ccnn1C1CCN(C(=O)CCN2CCCO2)CC1 | 5 | 0 | 2 | nt | 0 | 107
CN(C(=O)c1cccc(NC(=O)Cc2ccc(NC(=O)C3CCCN(C(=O)C4CC4)C3)cc2)c1)C1CCCC1 (centres undefined) | nt | nt | nt | nt | nt | 102
COc1ccc(CCn2c(C)cc(C(=O)CN3C(=O)C(=O)N(C4CCCC4)C3=O)c2C)cc1OC | nt | nt | nt | nt | nt | 98
SMILES | VLA-4 inh | GRK2 inh | HDAC3 inhib | PKD1 inh | LANA-H2A inh | DSG3 Ab inh
Cc1nn(-c2ccccc2)c(Cl)c1C(=O)NCC1CCCO1 (centres undefined) | 37 | 4 | 2 | nt | 24* | 102
Cc1cc(C(=O)Nc2c(C)nn(Cc3ccc(F)cc3)c2C)on1 | -3 | 0 | 3 | 0 | 1 | 103
Cc1ccc(NC(=O)Nc2cc(Cl)ccc2C2COC(=O)C2=N)cc1 (centres undefined) | 55* | 0 | -8 | -2 | -4 | 94
NC(=O)c1ccc(SCC(=O)OCC(=O)NCc2ccco2)c([N+](=O)[O-])c1 | 12 | 0 | -1 | nt | -1 | 100
COc1ccccc1CC(=O)N(Cc1ccccc1)c1ccc(C)cc1 | 9 | 7 | 0 | nt | 22* | 114
CC(Cc1ccccc1)Nc1ncnc2c1ncn2C1OC(CO)C(O)C1O (centres undefined) | 44 | 0 | -3 | nt | -3 | 104
Cc1ccc(CN2CCN(CCC(C)C)C(CCO)C2)s1 (centres undefined) | -4 | 3 | 2 | 2 | 4 | 85
CC(=O)Nc1ccc(C(=O)OCC(=O)c2ccc(S(=O)(=O)N3CCCCC3)cc2)cc1 | -10 | 3 | -3 | nt | -2 | 29*
COC(=O)c1cc(/C=C/c2ccccc2)on1 | 6 | 4 | 2 | 9 | -7 | -27*
CCOCCn1c(CN2CCCCC2C)nc2c1c(=O)n(C)c(=O)n2C (centres undefined) | 11 | 1 | 1 | nt | -6 | 89
CC(C)(C)Nc1nc2ccc([N+](=O)[O-])cc2o1 | -1 | 1 | 5 | nt | -3 | 108
O=C(Nc1ncccc1O)c1ccc(OCC2CCCO2)cc1 (centres undefined) | 4 | 4 | 68* | nt | 4 | nt
CCc1cc(-c2nc(N)ncc2-c2ccc(Br)cc2)c(O)cc1OC | 14 | 5 | -1 | nt | 19* | 97
CC(C)[C@H](NC(=O)c1ccc(Cl)cc1Cl)C(=O)NNc1cccc(C(=O)O)c1 | -12 | 0 | 4 | nt | 15* | 95
CC(=O)Nc1ccc(S(=O)(=O)NCC(=O)OCC(=O)N2CCc3ccccc32)cc1 | 10 | 0 | -7 | -11 | 11* | 100
